In PubChem BioAssay (Tox21):
Inconclusive results are not listed. Activity calls are given as the source filed them. Unless noted, calls come from the whole dose curve; as a rule, active = well fitted curve in the direction sought with a large enough effect in the repeat runs; inconclusive = weak or mixed curves; inactive = flat fitted curve, though single readings scatter.

Tests used:
[1] = qHTS assay to test for compound auto fluorescence at 535 nm (green) in HEK293 cells (AID 720680)
[2] = qHTS assay to test for compound auto fluorescence at 460 nm (blue) in HEK293 cell free culture (AID 720681)
Outline: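 Compounds were added to cell-free DMEM with 10% FBS and fluorescence read directly. The blue channel used 405 nm excitation and 460 nm emission, with triamterene as the reference fluorophore.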

[3] = qHTS assay to test for compound auto fluorescence at 535 nm (green) in HEK293 cell free culture (AID 720682)
Outline: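 Steps: dispense DMEM/10% FBS into empty wells; pin in compound or DMSO; measure fluorescence at 485/535 nm. Values are fluorescein equivalents.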

[4] = qHTS assay to test for compound auto fluorescence at 590 nm (red) in HEK293 cell free culture (AID 720683)
Outline: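 Cell-free wells of DMEM with 10% FBS received compound, and intrinsic fluorescence was read at excitation/emission 540/590 nm. Values expressed as equivalence to Rose Bengal sodium.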

[5] = qHTS assay to test for compound auto fluorescence at 590 nm (red) in HepG2 cell free culture (AID 720684)
Outline: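 Rose Bengal sodium served as the reference for red signal. Test compounds were dispensed into serum-containing MEM (10% FBS) without cells, and plates were read at 540/590 nm.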

[6] = qHTS assay to test for compound auto fluorescence at 460 nm (blue) in HepG2 cell free culture (AID 720685)
Outline: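 Cell-free plates of MEM plus 10% FBS received 23 nL compound or DMSO vehicle; blue-channel (405/460 nm) intensity scored against triamterene as reference fluorophore.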

[7] = qHTS assay to test for compound auto fluorescence at 535 nm (green) in HepG2 cell free culture (AID 720686)
[8] = qHTS assay to test for compound auto fluorescence at 460 nm (blue) in HepG2 cells (AID 720687)
Outline: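 HepG2 cells in MEM with 10% FBS, attached overnight at 37 C, were exposed to compound or DMSO for 1 hr at 37 C, 5% CO2. Blue fluorescence was read at 405/460 nm, with triamterene as reference fluorophore.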

[9] = target: Glucocorticoid receptor (Homo sapiens) (UniProt P04150); assay: qHTS assay to identify small molecule agonists of the glucocorticoid receptor (GR) signaling pathway (AID 720691; active = well fitted activation curve with a large enough effect in the signal ratio in the repeat runs, not every such curve was filed as active; the % refers to the signal ratio)
Glucocorticoid receptor (Homo sapiens), sequence (P04150 whole entry, looked up): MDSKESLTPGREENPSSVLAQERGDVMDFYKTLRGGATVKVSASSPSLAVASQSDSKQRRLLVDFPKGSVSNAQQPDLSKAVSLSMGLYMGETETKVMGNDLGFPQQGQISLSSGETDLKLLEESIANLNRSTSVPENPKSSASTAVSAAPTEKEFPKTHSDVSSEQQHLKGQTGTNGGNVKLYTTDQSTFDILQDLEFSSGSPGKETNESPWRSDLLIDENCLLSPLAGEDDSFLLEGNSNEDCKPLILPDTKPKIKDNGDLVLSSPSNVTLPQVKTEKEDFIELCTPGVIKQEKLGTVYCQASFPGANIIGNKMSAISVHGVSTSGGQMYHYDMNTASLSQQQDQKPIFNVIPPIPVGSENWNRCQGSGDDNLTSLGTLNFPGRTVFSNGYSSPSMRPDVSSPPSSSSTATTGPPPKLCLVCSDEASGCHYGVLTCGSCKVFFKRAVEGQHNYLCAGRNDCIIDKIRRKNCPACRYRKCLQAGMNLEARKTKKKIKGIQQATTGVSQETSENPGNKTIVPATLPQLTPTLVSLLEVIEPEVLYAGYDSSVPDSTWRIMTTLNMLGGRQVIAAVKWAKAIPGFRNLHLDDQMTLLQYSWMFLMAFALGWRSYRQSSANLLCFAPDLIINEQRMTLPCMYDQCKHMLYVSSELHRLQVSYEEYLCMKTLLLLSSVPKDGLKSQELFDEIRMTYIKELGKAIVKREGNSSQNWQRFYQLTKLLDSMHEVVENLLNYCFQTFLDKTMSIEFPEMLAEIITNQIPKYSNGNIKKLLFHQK
Outline: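 Measures GR pathway activation through a GRE-beta-lactamase reporter stably integrated in HeLa cells, with 18 h compound treatment at 37 C and fluorescence detection using a FRET substrate.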
% is set by controls: 0 for no effect and ±100 for the full control effect.

[CH3][Hg][Cl]
inactive: outcome [1] | Potency [2] | outcome [3] | outcome [4] | outcome [5] | Potency [6] | outcome [7] | Potency [8]

COc1cc(C=O)cc2c1[C@H](COC(N)=O)[C@]1(OC(C)=O)ON2C[C@H]2[C@@H]1N2C(C)=O
inactive: outcome [1] | Potency [2] | outcome [3] | outcome [4] | outcome [5] | Potency [6] | outcome [7] | Potency [8]

CC(C)(C)c1ccc(CSc2cnn(C(C)(C)C)c(=O)c2Cl)cc1
inactive: outcome [1] | Potency [2] | outcome [3] | outcome [4] | outcome [5] | Potency [6] | outcome [7] | Potency [8]

CCc1nn(C)c(C(=O)NCc2ccc(C(C)(C)C)cc2)c1Cl
inactive: outcome [1] | Potency [2] | outcome [3] | outcome [4] | outcome [5] | Potency [6] | outcome [7] | Potency [8]

O=[N+]([O-])c1ccc2ccc3cccc4ccc1c2c34
inactive: outcome [1] | Potency [2] | outcome [3] | outcome [4] | outcome [5] | Potency [6] | outcome [7] | Potency [8]

CC(C)(O)c1cnn2c(-c3ccc(F)c(-c4c(F)cccc4C#N)c3)cnc2n1
inactive: outcome [1] | Potency [2] | outcome [3] | outcome [4] | outcome [5] | Potency [6] | outcome [7] | Potency [8]

c1ccc2c(c1)OCC(C1=NCCN1)O2 (configuration not stated)
inactive: outcome [1] | Potency [2] | outcome [3] | outcome [4] | outcome [5] | Potency [6] | outcome [7] | Potency [8]

COC(=O)N(C(=O)N1CO[C@@]2(C(=O)OC)Cc3cc(Cl)ccc3C2=N1)c1ccc(OC(F)(F)F)cc1
inactive: outcome [1] | Potency [2] | outcome [3] | outcome [4] | outcome [5] | Potency [6] | outcome [7] | Potency [8]

CCCCCCCCCBr
inactive: outcome [1] | Potency [2] | outcome [3] | outcome [4] | outcome [5] | Potency [6] | outcome [7] | Potency [8]

CCCSP(=O)(OCC)SCCC
inactive: outcome [1] | Potency [2] | outcome [3] | outcome [4] | outcome [5] | Potency [6] | outcome [7] | Potency [8]

CCCCCCCCCCCCCCCC[n+]1ccccc1
inactive: outcome [1] | Potency [2] | outcome [3] | outcome [4] | outcome [5] | Potency [6] | outcome [7] | Potency [8]

Cc1cc(N=Nc2ccccc2C)ccc1N
inactive: outcome [1] | Potency [2] | outcome [3] | outcome [4] | outcome [5] | Potency [6] | outcome [7] | Potency [8] | Potency [9]

CC(=O)[O-].CC(=O)[O-].O.O.[Cd+2]
inactive: outcome [1] | Potency [2] | outcome [3] | outcome [4] | outcome [5] | Potency [6] | outcome [7] | Potency [8]

BrCBr
inactive: outcome [1] | Potency [2] | outcome [3] | outcome [4] | outcome [5] | Potency [6] | outcome [7] | Potency [8] | Potency [9]

COC12CC[C@@]3(C[C@@H]1C(C)(O)C(C)(C)C)[C@H]1Cc4ccc(O)c5c4[C@@]3(CCN1CC1CC1)[C@H]2O5 (some centres not stated)
inactive: outcome [1] | Potency [2] | outcome [3] | outcome [4] | outcome [5] | Potency [6] | outcome [7] | Potency [8]

CCCCCCCCCCCCCCCC[N+](C)(C)C
inactive: outcome [1] | Potency [2] | outcome [3] | outcome [4] | outcome [5] | Potency [6] | outcome [7] | Potency [8]

O=[N+]([O-])c1ccc(Oc2ccc(C(F)(F)F)cc2[N+](=O)[O-])cc1
inactive: outcome [1] | Potency [2] | outcome [3] | outcome [4] | outcome [5] | Potency [6] | outcome [7] | Potency [8]

ClC1=C(Cl)C2(Cl)C3C(Cl)C(Cl)CC3C1(Cl)C2(Cl)Cl (configuration not stated)
inactive: outcome [1] | Potency [2] | outcome [3] | outcome [4] | outcome [5] | Potency [6] | outcome [7] | Potency [8]

Clc1ccc(-c2ccc(Cl)c(Cl)c2Cl)c(Cl)c1Cl
inactive: outcome [1] | Potency [2] | outcome [3] | outcome [4] | outcome [5] | Potency [6] | outcome [7] | Potency [8]

N#C/C=C/C#N
inactive: outcome [1] | Potency [2] | outcome [3] | outcome [4] | outcome [5] | Potency [6] | outcome [7] | Potency [8]

CC1(C)[C@H](C(=O)O[C@H](C#N)c2cccc(Oc3ccccc3)c2)[C@@H]1/C=C(\Cl)C(F)(F)F
inactive: outcome [1] | Potency [2] | outcome [3] | outcome [4] | outcome [5] | Potency [6] | outcome [7] | Potency [8] | Potency [9]

CC(C)Oc1cccc(NC(=O)c2ccccc2C(F)(F)F)c1
inactive: outcome [1] | Potency [2] | outcome [3] | outcome [4] | outcome [5] | Potency [6] | outcome [7] | Potency [8]

Nc1ccc(Sc2ccc(N)cc2)cc1
inactive: outcome [1] | Potency [2] | outcome [3] | outcome [4] | outcome [5] | Potency [6] | outcome [7] | Potency [8] | Potency [9]

Clc1ccc(CO/N=C(\Cn2ccnc2)c2ccc(Cl)cc2Cl)c(Cl)c1
inactive: outcome [1] | Potency [2] | outcome [3] | outcome [4] | outcome [5] | Potency [6] | outcome [7] | Potency [8]

O=c1oc2ccccc2c(O)c1Cc1c(O)c2ccccc2oc1=O
inactive: fluorescence, % of fluorescein [1] 0.155% [at 18.6 µM] | fluorescence, % of fluorescent control [2] 0.0571% [at 18.6 µM] | activity change [3] 0.109% [at 18.6 µM] | fluorescence, % of fluorescent control [4] 0.108% [at 18.6 µM] | fluorescence, % of Rose Bengal [5] 0.445% [at 18.6 µM] | fluorescence, % of fluorescent control [6] -0.0804% [at 18.6 µM] | fluorescence, % of fluorescein control [7] 0.114% [at 18.6 µM] | fluorescence, % of fluorescent control [8] 0.0049% [at 18.6 µM]

C=CC(=O)OCC(COC(=O)C=C)(COC(=O)C=C)COC(=O)C=C
inactive: outcome [1] | Potency [2] | outcome [3] | outcome [4] | outcome [5] | Potency [6] | outcome [7] | Potency [8]
